# Hits are enriched below; roughly 19% of the tested compounds scored in any of these assays.
# DT40 TDP1 CPT: DT40-hTDP1 cell growth loss with CPT | chicken DT40 Tdp1-/-;hTDP1 cells + 20 nM CPT, ATP luminescence, 48 h | Potency, µM (highest dose often 46.2 µM), without a hit: at the top dose activity change, negative = growth inhibition, actives largely listed as inhibitors | hit rate 12% among 420,000 | AID 686979; note: potency is the fitted concentration of half-maximal effect; nearly all actives have a fitted effect of over 55% in size
#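 Chicken DT40 Tdp1-/- cells complemented with human TDP1, 400 cells/well, exposed to compounds plus 20 nM camptothecin for at least 48 h at 37 C; viability read as ATP content by CellTiter-Glo luminescence.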
# IL-1B inflam inh: inflammasome signaling inhibition, IL-1 beta readout. THP-1 LPS/ATP IL-1B secretion, AlphaLISA, 16 h; hits give low values. activity change, % at 57.5 µM. hit rate 4.7% among 360,000; in the data active = activity change below about -50%; inconclusive = mostly about -30% to -49%
#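 THP-1 cells pretreated 1 hr with compounds (up to 57.5 uM final), then stimulated with LPS (250 ng/mL final) plus ATP (1.25 mM final); secreted IL-1B measured by AlphaLISA after 16 hr, decreased signal indicating inhibition.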
# HT1080-NT tox: kills 2HG-producing HT-1080-NT fibrosarcoma cells; HT-1080-NT fibrosarcoma viability, CellTiter-Glo ATP luminescence, 48 h; Potency, µM (series often up to 46.1 µM), without a hit: top-dose activity, negative = less viability, most hits filed as cytotoxic; hit rate 1.6% among 360,000;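 note: NT is the 2HG producing partner of a matched IDH1 knockdown line; potency is the fitted concentration of half-maximal effect; 0% = DMSO-treated cells and -100% = media-only wells without cells; nearly all actives have a fitted effect of over 55% in size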
#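 Luminescent CellTiter-Glo readout after 48 hours of compound exposure at 37 degrees C defined viability of HT-1080-NT cells. Activity was normalized to DMSO wells and cell-free media wells; concentration-response curves were fitted and assigned curve classes.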
# uPA surface inh: blocks generation of uPA at the cell surface. cell surface uPA generation assay, qHTS. Potency, µM (top dose mostly 38.3 µM), for inactives: at the top dose activity change, negative = inhibition, most hits filed as inhibitors. hit rate 0.31% among 330,000; active = well fitted inhibition curve with a large enough effect; inconclusive = small, poorly fitted or top-dose-only effect; inactive = no such curve, though single readings can be large or run the other way; tested in mouse RAW 264.7 cells; note: potency is the fitted concentration of half-maximal effect; nearly all actives have a fitted effect of over 55% in size
# HT1080 IDH1KD tx: HT-1080 IDH1 knockdown cell toxicity (counter line); HT-1080 IDH1 knockdown viability, ATP luminescence, 48 h; Potency, µM (top dose mostly 46.1 µM), inactives show at the top dose activity, negative = toxicity, most hits filed as cytotoxic; hit rate 2% among 360,000;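 note: potency is the fitted concentration of half-maximal effect; 0% = DMSO wells and -100% = cell-free medium wells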
#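 IDH1KD HT-1080 cells, 750/well, RPMI + 5% FBS; compound pinned after 2 h settling; 48 h, 37 °C; CellTiter-Glo luminescence; % activity normalised to DMSO and no-cell wells; curves fitted, classed by r2 and efficacy.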
# TDP1 cell noCPT: qHTS for Inhibitors of human tyrosyl-DNA phosphodiesterase 1 (TDP1): qHTS in cells in absence of CPT; DT40 Tdp1-/- hTDP1 cells, no CPT, ATP luminescence, 48 h; Potency, µM (highest dose often 46.2 µM), inactives show top-dose activity change, negative = growth inhibition, hits mostly inhibitors; hit rate 15% among 420,000; note: potency is the fitted concentration of half-maximal effect; nearly all actives have a fitted effect of over 55% in size
#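 Cells were dispensed at 400 per well, compounds added by pin tool, plates incubated ≥48 hr at 37 °C, then CellTiter-Glo added for 30 min at room temperature before luminescence reading. Line: DT40 Tdp1-/- complemented with hTDP1; camptothecin omitted.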
# * hit, by the source's call; ? = inconclusive; / = not tested or not shown; [ ] = remark or other dose. Unless noted, calls come from the whole dose curve; as a rule, active = well fitted curve in the direction sought with a large enough effect; inconclusive = small, poorly fitted or top-dose-only effect, or another doubt; inactive = no such curve, though single readings can be large; an effect the other way counts as inactive or inconclusive. Unless noted, % is set by controls: 0 for no effect and ±100 for the full control effect.
SMILES,DT40 TDP1 CPT,IL-1B inflam inh,HT1080-NT tox,uPA surface inh,HT1080 IDH1KD tx,TDP1 cell noCPT
Cc1onc(-c2ccccc2)c1C(=O)N1CCN(c2ccccc2F)CC1,?,18,-4%,-5%,-9%,?
COc1cccc(NC(=O)C2CC2)c1,5.8µM*,-11,18%,14%,10%,-4%
O=C(N/N=C/C(Cl)=C/c1ccccc1)c1cnccn1,16µM*,-18,-2%,-9%,0%,13µM*
COc1cccc(CNC(=O)C2CCC(CNS(=O)(=O)c3ccc(Br)s3)CC2)c1 (stereo not drawn),23µM*,/,/,/,/,?
Oc1ccc(-c2csc(Nc3ccccn3)n2)c(O)c1,?,-4,?,?,?,?
CCN(C(=O)CSc1cc(C)c2ccc(OC)cc2n1)C1CCS(=O)(=O)C1 (stereo not drawn),2%,-11,-12%,-3%,-6%,-17%
CC1CCCCN1C(=O)COC(=O)c1ccc2ccccc2n1 (stereo not drawn),-1%,20,4%,1%,6%,-5%
Fc1ccc(-c2csc(NC(=S)Nc3ccccc3)n2)cc1,21µM*,31,-19%,16%,-20%,?
COc1ccc(N2CCN(C(=O)c3c(C)nn(-c4ccccc4)c3C)CC2)cc1,?,-9,5%,2%,8%,?
COc1cccc(NC(=O)N(C)C[C@H]2Oc3cc(C#Cc4ccncc4)ccc3S(=O)(=O)N([C@H](C)CO)C[C@H]2C)c1,16µM*,0,-4%,/,-18%,23µM*
O=C(CCNC(=O)c1ccc(Cl)cc1)NCC(c1ccco1)N1CCCC1 (stereo not drawn),4%,-4,1%,3%,7%,4%
CC(=O)N1c2ccc(S(=O)(=O)N3CCC(C(=O)N4CCN(c5ccccc5F)CC4)CC3)cc2CC1C (stereo not drawn),26µM*,4,1%,-8%,1%,?
CN(C)CCNc1nccc(N2CCN(C)CC2)n1,9%,/,/,/,/,-10%
CCOC(=O)c1ccc(NC(=S)NNC(C)(C)C)cc1,5.8µM*,0,-3%,-2%,12%,5.8µM*
OCC[C@@H]1C[C@H](O)[C@@H](O)[C@]2(OCc3ccc(CO)cc32)O1,-3%,3,29%,/,25%,4%
CC1(C)c2ccccc2-n2c1cc1oc(=O)cc(O)c1c2=O,?,13,-6%,-1%,-3%,21µM*
CC(C)(C)C1CCc2c(sc(NC(=O)c3ccccc3F)c2C(=O)NCc2ccco2)C1 (stereo not drawn),-1%,/,/,/,/,-6%
CC1(C)Cc2nc3sc4c(=O)n(CC(N)=O)cnc4c3cc2CO1,-3%,24,3%,2%,8%,-9%
C#CCOCCOCCOCCNc1nc(N2CCN(C(=O)CCCCCCCCCCNC(=O)[C@H](CCC(=O)O)n3cc(CCCCCN)nn3)CC2)nc(N2CCN(C(=O)CCCCCCCCCCNC(=O)[C@@H]([C@H](C)O)n3cc(C)nn3)CC2)n1,-2%,?,-4%,5%,1%,-5%
COc1cc(OC)c(NC(=O)Nc2cccc(OCc3cc(=O)n4ccccc4n3)c2)cc1Cl,18µM*,/,/,/,/,13µM*
COc1cccc(C(=O)OCC(=O)NCCCc2ccccc2)c1,-9%,6,3%,6%,0%,15%
COc1nccc(C(F)(F)F)c1C(=O)NC(=O)Nc1ccccc1,-3%,32,4%,7%,8%,-19%
CN(c1cccc(NC(=O)c2ccc(C(C)(C)C)cc2)c1)S(C)(=O)=O,23µM*,?,23µM*,-16%,?,21µM*
Cc1ccccc1C(=O)Nc1ccc(Br)cn1,9.2µM*,5,?,?,-6%[9.24 µM],21µM*
Cc1ccc(S(=O)(=O)N2CCN(C(=O)COC(=O)CCOc3cc(C)ccc3C)CC2)cc1,?,-23,4%,4%,-1%,?
SMILES,DT40 TDP1 CPT,IL-1B inflam inh,HT1080-NT tox,uPA surface inh,HT1080 IDH1KD tx,TDP1 cell noCPT
Cc1ccc(-c2nnc(-c3cccc(NC(=O)c4cccs4)c3)o2)cc1,?,-3,-2%,-10%,-14%,23µM*
CCOC(=O)c1c(NC(=O)CSc2cn(CCNC(=O)c3ccc(OC)c(OC)c3)c3ccccc23)sc2c1CCCC2,7.3µM*,/,/,/,/,2.9µM*
COC(=O)CCCn1cc(CN2CC(N3CCCC3)CS2(=O)=O)nn1 (stereo not drawn),-2%,-4,1%,/,12%,0%
O=C(CCCCC(=O)NN=Cc1ccc2c(c1)CCC2)NN=Cc1ccc2c(c1)CCC2,?,-13,-1%,/,0%,?
COc1ccc(N(CC(=O)Nc2ccc(S(=O)(=O)N3CCOCC3)cc2)S(=O)(=O)c2ccccc2)cc1,16µM*,0,-1%,-11%,1%,18µM*
O=C(CNC(=O)C1CCCCC1)OCC(=O)c1ccc(-c2ccccc2)cc1,10%,/,/,/,/,-5%
CCCCCOc1ccc(C(=O)CCC(=O)Nc2ccc(NC(C)=O)cc2)cc1,-6%,4,-1%,25%,?,-2%
Cc1ccc(NC(=O)N2CCOCC2)cc1NC(=O)N1CCOCC1,12%,3,4%,/,15%,2%
CCOc1ccc(N(C)c2ccc(/C=C3/SC(=S)NC3=O)cc2)cc1,?,21,?,-8%,?,16µM*
Fc1ccc(Nc2ccnc(-c3ccccc3C(F)(F)F)n2)cc1,12µM*,/,/,/,/,?
COc1ccc([N+](=O)[O-])cc1NS(=O)(=O)c1cccc(C(=O)O)c1,-16%,5,28%,2%,0%,-1%
COc1cccc(-c2cccc(NC(=O)C3CCN(Cc4nccs4)CC3)c2)c1,14%,2,3%,16%,6%,-2%
COc1ccc(NC(=O)c2ccc(S(=O)(=O)N(C)c3ccccc3)cc2)cc1S(=O)(=O)N1CCOCC1,23µM*,34,?,/,?,15µM*
Cc1ccc(C(=O)CSc2nc3cc(S(=O)(=O)N4CCOCC4)ccc3o2)cc1,18µM*,-10,-1%,4%,1%,?
O=C(C#Cc1ccccc1)NCc1ccccc1F,?,-13,-3%,4%,6%,?
